# Reference: PubChem BioAssay AID652154 (Broad Institute, 2013)
# “And” between values parts separate entries of the source, which are not always exact repeats. Equal values may be shown once. Screen size: about 360,000 compounds; about 4,200 (1.2%) were called active.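 How the source made its calls: active means mean replicate inhibition at least 60% with every replicate also reaching 60%; inconclusive means only one of the two criteria is met; inactive means mean below 60% and not all replicates reaching 60%.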 Shown is part of a subset that was picked to be rich in actives.
# Assay: PAX8 transcriptional activity inhibition in RMG-I – RMG-I cells, luciferase, single concentration, primary screen (AID 652154);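 further: luciferase light reporting Pax8 driven TPO promoter activity; plate controls were median of neutral control wells for no effect and mitoxantrone controls for full effect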
# Conditions: RMG-I TPO-luciferase reporter, SteadyGlo, 24 h; at 12.6 µM; hits give high values
row,SMILES,inhibition
1,N#Cc1cccc(-c2ccc([C@H]3[C@@H](CO)N4CCCCN(C(=O)Cc5cccnc5)C[C@@H]34)cc2)c1,-12% (inactive)
2,COc1ccc(-n2nnnc2C(c2cccc3ccccc23)N2CCC(n3c(=O)[nH]c4ccccc43)CC2)cc1 (stereo not given),63.7% (active)
3,COc1cccc(-c2ccc3n(c2=O)C[C@H]2[C@H](CO)[C@@H](C(=O)O)[C@@H]3N2C(=O)c2cnccn2)c1,-1.69% (inactive)
4,O=S(=O)(c1ccccc1)N1CCC2CCNC2C1 (stereo not given),-15.4% (inactive)
5,CN(C)CC1Oc2ccccc2OC1(O)c1ccccc1 (stereo not given),78.4% (active)
6,CCOc1ccc(-c2cc(C)[n+](CCN(CC)CC)c(-c3ccc(OCC)cc3)c2)cc1,87.4% (active)
7,COC(=O)[C@H]1[C@H](CO)[C@H]2Cn3c(ccc(-c4cccc(F)c4)c3=O)[C@@H]1N2Cc1ccccc1,7.46% (inactive)
8,CCOC(=O)[C@]12Cc3cc(OC)ccc3[C@H]1N(C(C)C)C(=O)c1ccccc12,-13.7% (inactive)
9,O=C(O)[C@H]1[C@H](CO)[C@H]2Cn3c(ccc(-c4ccccc4)c3=O)[C@@H]1N2S(=O)(=O)c1ccccc1F,-5.43% (inactive)
10,O=C(Cc1cccnc1)N1CCCCN2[C@@H](CO)[C@H](c3ccc(C#CC4CCCC4)cc3)[C@@H]2C1,-34.4% (inactive)
11,CC1=CC(=Cc2sc3ccccc3[n+]2C)C=C(C)O1,74.9% (active)
12,O=c1[nH]c2ccccc2n1C1CCN(C(c2ccnc3ccccc23)c2nnnn2Cc2ccccc2)CC1 (stereo not given),-10.5% (inactive)
13,O=C(Cc1ccncc1)N1CCCCN2[C@@H](CO)[C@H](c3ccc(C#CC4(O)CCCC4)cc3)[C@@H]2C1,-6.83% (inactive)
14,CCCCCCCCCCCCn1ccc(=N)cc1,101% (active)
15,COC(=O)C[C@@H]1CC[C@@H]2NC[C@@H](O)COC[C@H]2O1,2.66% (inactive)
16,COC(=O)C1=C(c2ccc(F)cc2OCc2ccccc2)C[C@@H]2CC[C@H]1N2C(=O)NCc1ccc2[nH]ccc2c1,89% (active)
17,COc1cccc(C(c2nnnn2-c2ccc3c(c2)OCCO3)N2CCC3(CC2)C(=O)NCN3c2ccccc2)c1OC (stereo not given),-8.19% (inactive)
18,COc1ccc(C#Cc2ccc([C@H]3[C@H](CO)N4CCCCN(C(=O)Cc5ccccc5)C[C@@H]34)cc2)cc1,-13.5% (inactive)
19,CCOC(=O)[C@@H]1[C@@H]2NC(=O)N[C@@]1(C)Oc1ccccc12,8.82% (inactive) and -6.19% (inactive)
20,O=C(O)[C@@H]1[C@@H](CO)[C@@H]2Cn3c(ccc(-c4ccccc4F)c3=O)[C@H]1N2C(=O)c1cccnc1,-13.1% (inactive)
21,COC(=O)C1=C(c2ccc(F)cc2OCc2ccccc2)C[C@@H]2CC[C@H]1N2C(=O)NCc1ccc(C(C)(C)C)cc1,79% (active)
22,COc1cccc(-c2ccc([C@H]3[C@H]4CN(C(=O)Cc5ccncc5)CCCCN4[C@H]3CO)cc2)c1,47.9% (inactive)
23,O=C(Cc1ccncc1)N1CCCCN2[C@@H](CO)[C@H](c3ccc(-c4ccncc4)cc3)[C@@H]2C1,6.85% (inactive)
24,CCC(C)(O)C(=O)OC1C(=O)OC2CC3C(C)=CC(=O)C(O)C3(C)C3C4(O)OCC23C1C(C)C4O (stereo not given),96.4% (active)
25,Brc1ccc2c(c1)CNCc1cnnn1-2,-19.7% (inactive)

row,SMILES,inhibition
1,COC(=O)C1=C(c2ccc(OCc3ccccc3)cc2)C[C@@H]2CC[C@H]1N2C(=O)NCc1cccc(F)c1,5.35% (inactive)
2,CSCCC(c1nnnn1C(C)(C)C)N1CCC(n2c(=O)[nH]c3ccccc32)CC1 (stereo not given),32.9% (inactive)
3,COc1cc(OC)cc(C(=O)NCCN2CCC3(CC2)C(=O)NCN3c2ccccc2)c1,-21.4% (inactive)
4,CS(=O)(=O)N1CCC2CCNC2C1 (stereo not given),-27.9% (inactive)
5,COC(=O)C1=C(c2ccccc2OCc2ccccc2)C[C@@H]2CC[C@H]1N2C(=O)NCc1ccc(OC)cc1,15% (inactive)
6,COC(=O)C[C@H]1CC[C@H]2NC[C@@H](O)COC[C@@H]2O1,2.02% (inactive) and -13.9% (inactive)
7,O=C(Cc1ccccc1)N1CCCCN2[C@H](CO)[C@H](c3ccc(C#Cc4ccccc4)cc3)[C@H]2C1,0.0955% (inactive)
8,Cc1cc(N2CCNC[C@@H]2C)ccc1N1CC[C@H](O)C1,1.43% (inactive)
9,OC[C@@H]1[C@H]2c3ccccc3NC[C@H]2N1Cc1cccnc1,2.56% (inactive)
10,COC(=O)C1=C(c2ccc(F)cc2OCc2ccccc2)C[C@@H]2CC[C@H]1N2C(=O)NCc1ccc(OC)c(OC)c1,21.7% (inactive)
11,C/C=C/c1ccc(C2[C@@H]3CN(Cc4cncnc4)C[C@H]2N3)cc1 (stereo not given in full),-5.53% (inactive)
12,CC(=CCOc1ccc2ccc(=O)oc2c1)C1=CC(=O)C(C)(C)O1,108% (active)
13,O=C(Cc1ccccc1)N1CCCCN2[C@H](C1)[C@H](c1ccc(C#CC3(O)CCCC3)cc1)[C@@H]2CO,12.4% (inactive)
14,COC(=O)[C@@H]1[C@@H](CO)[C@@H]2Cn3c(ccc(-c4ccc(F)cc4)c3=O)[C@H]1N2C(C)=O,-4.95% (inactive)
15,CCOC(=O)[C@]12Cc3ccccc3[C@H]1N(C1CCCCC1)C(=O)c1cc(OC)ccc12,49.5% (inactive)
16,C/C=C/c1ccc(C2[C@@H]3CN(S(C)(=O)=O)C[C@H]2N3)cc1 (stereo not given in full),9.75% (inactive)
17,O=C1NCN(c2ccccc2)C12CCN(C(c1cccs1)c1nnnn1C1CCCCC1)CC2 (stereo not given),-2.94% (inactive)
18,COC(=O)C1=C(c2ccc(F)cc2OCc2ccccc2)C[C@@H]2CC[C@H]1N2C(=O)NCc1ccc(Cl)cc1,24.6% (inactive)
19,O=C(Cc1ccccn1)N1CCCCN2[C@H](C1)[C@H](c1ccc(-c3ccccc3F)cc1)[C@@H]2CO,19.2% (inactive)
20,O=C(Cc1ccccn1)N1CCCCN2[C@@H](CO)[C@@H](c3ccc(C#Cc4ccccc4)cc3)[C@@H]2C1,9.59% (inactive)
21,O=C(Cc1ccncc1)N1CCCCN2[C@H](CO)[C@@H](c3ccc(C#CC4(O)CCCC4)cc3)[C@H]2C1,-4.86% (inactive)
22,O=c1[nH]c2ccccc2n1C1CCN(C(c2ccccc2)c2nnnn2Cc2ccccc2)CC1 (stereo not given),82.1% (active)
23,C/C=C/c1ccc([C@H]2[C@H](CO)N3CCCCN(C(=O)Cc4ccncc4)C[C@@H]23)cc1,11.3% (inactive)
24,COc1cccc(-c2ccc3n(c2=O)C[C@@H]2[C@@H](CO)[C@H](C(=O)O)[C@H]3N2C(=O)c2cnccn2)c1,1.83% (inactive)
25,COC(=O)[C@@H]1[C@@H](CO)[C@@H]2Cn3c(ccc(-c4cccc(C(=O)N(C)C)c4)c3=O)[C@H]1N2C(=O)NC(C)C,-0.877% (inactive)
